Results published in PubChem BioAssay (NCI).
Compounds without any hit were thinned out: in the full panel of roughly 83,000, 20% have a hit.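 Values shown are percent growth following 48 h exposure of cells in 96-well plates to a single concentration of compound; below 10 was considered active.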 Values without a mark were called inactive. Activity calls are given as the source filed them.

Experiments:
Assay in all cases: NCI-60 one-dose screen, 48 h (100 = growth as untreated, 0 = no growth, -100 = all killed)
Settings in all cases: 10 µM unless noted
[1] = tested on: HCT-15 colon
[2] = tested on: HT29 colon
[3] = tested on: SNB-75 CNS
[4] = tested on: SNB-19 CNS
[5] = tested on: PC-3 prostate
[6] = tested on: SK-MEL-5 melanoma
[7] = tested on: UACC-62 melanoma
[8] = tested on: LOX IMVI melanoma
[9] = tested on: SK-MEL-28 melanoma
[10] = tested on: U251 CNS

SMILES | growth [1] | growth [2] | growth [3] | growth [4] | growth [5] | growth [6] | growth [7] | growth [8] | growth [9] | growth [10] [%]
Brc1cccc(-n2ncc3c(Nc4ccc(-c5nnc(-c6ccccc6)o5)cc4)ncnc32)c1 | 101% | 106% | 92.3% | 102% | 95.1% | 98.7% | 93.3% | 93.3% | 112% | 
CCOC(=O)c1c(NC(=O)c2ccccc2)sc2c(O)c(CN(CC)CC)ccc12 | 15.7% | 2.28% (active) | -26.2% (active) | 43.8% | 22.8% | -51.3% (active) | 21.2% | 13.3% | 40% | 
COc1cc(/C=C/c2ccc3c(Br)cc(Br)c(O)c3n2)ccc1O | 27.6% | 36.7% | 36.5% | 23.4% | 12.9% | 27.5% |  | 29.5% | 23.3% | 
COc1cc(C(=O)/C=C/c2cn(-c3ccccc3)nc2-c2cccc(Nc3ccnc4cc(Cl)ccc34)c2)cc(OC)c1OC | 87.4% | 77.1% | 107% | 116% | 107% | 71.4% | 104% | 71.5% | 93.9% | 
CCOC(=O)c1ccccc1SC(C[N+](=O)[O-])c1ccccc1 (stereo unspecified) | 59.6% | 5.22% (active) | 85.1% | 95.2% | 78% | 84.3% | 97.8% | 30.9% | 98.3% | 
COc1cc2c(cc1OC)C(=O)C(Br)CC2 (stereo unspecified) | 17.5% | 24.1% | 53% | 85.3% | 31.2% | 53.2% | 33% | -0.506% (active) | 67.7% | 
CC(C)N=C1CCCC1C(=S)SSC(=S)C1CCCC1=NC(C)C (stereo unspecified) | 54.6% | 79.1% | 74.3% | 83.5% | 47.4% | 81.6% | 75% | 50.9% | 81% | 
COC1=CC(c2ccc[nH]2)=N/C1=C\c1[nH]c(C)c(C(=O)CCCCCCCCC(=O)O[C@H]2CC[C@H]3C4CCc5cc(O)ccc5C4CC[C@]23C)c1C (stereo partly specified) | 41% | 14.3% | 19.6% | 56.2% | 23% | -83% (active) | -48.3% (active) | -44.2% (active) | 34.5% | 
COc1ccc(C2CC(c3cccc(Nc4ccnc5cc(Cl)ccc45)c3)=NN2c2ccccc2)cc1 (stereo unspecified) | 46.6% | 60.8% | 62.5% | 78.3% | 67.5% | 39.1% | 29.5% | 49% | 84.9% | 
N[C@@H](CO)C(=O)O | 109% | 109% | 93.3% | 105% | 96.8% | 104% | 91.9% | 130% | 107% | 
CC1=C(C(=O)Nc2ccc(F)cc2)C(c2ccc(Cl)cc2)C2=C(CC(C)(C)CC2=O)N1 (stereo unspecified) | 84.6% | 98% | 66% | 86% | 61.7% | 75.9% | 77.4% | 87.8% | 82.6% | 
CCCCC(CCc1ccccn1)C(=O)c1ccccc1 (stereo unspecified) | 107% | 109% | 89.8% | 110% | 98.2% | 103% | 107% | 96.5% | 108% | 
CCCCn1c(C)nc2ccc(Nc3nc(Cl)nc4nc[nH]c34)cc21 | 82.6% | 79.9% | 62.8% | 90.5% | 36.3% | 63.6% | 69.8% | 90.2% | 94.3% | 
Cc1ccc(/C=C/C(=N/N=C(N)N)c2ccccc2)cc1 | 27.6% | 4.56% (active) | -0.425% (active) | 38.9% | 19% | 11.3% | 33.9% | 30.8% | 46.2% | 
CCOC(=O)NNc1cccc(Cl)c1 | 107% | 109% | 77.2% | 98% | 89.7% | 101% | 83.8% | 92.8% | 109% | 
CC(OC(=O)Nc1cccc(Cl)c1)C(=O)O (stereo unspecified) | 104% | 102% | 84.6% | 96.6% | 93% | 107% | 91.8% | 96.9% | 112% | 
CN1CCN(c2ccc(N3Cc4ccccc4OC4=C3C(=O)c3c(O)ccc(O)c3C4=O)cn2)CC1 | -74.9% (active) | -42.8% (active) | -21.8% (active) | 11% | 1.25% (active) | -61.9% (active) | -59.9% (active) | -71.4% (active) | -60% (active) | 
Nc1ccc(C(OC(=O)c2cc3ccccc3c(Cc3c(O)c(C(=O)OC(c4ccc(N)cc4)(c4ccc(N)cc4)c4ccc(N)cc4)cc4ccccc34)c2O)(c2ccc(N)cc2)c2ccc(N)cc2)cc1 | 49.6% | 8.68% (active) | 8.57% (active) | 19% | -3.26% (active) | -47.1% (active) | 10.7% |  | 33.9% | 
COc1ccc(C(=O)c2c(N)nc3n2CCCC3)cc1OC | 98.4% | 94.7% | 85.1% | 110% | 101% | 100% | 109% | 97% | 108% | 
COc1cc(-c2n/c(=C\c3c(O)[nH]c4cc(Cl)ccc34)cc3c2=Nc2ccccc2-3)cc(OC)c1OC | 93.7% | 24.3% | 36.1% | 63.9% | 52.2% | 27.2% | 56.8% | 34.3% | 43% | 
CNC(=O)c1cc(Oc2ccc(NC(=O)c3nc(S(C)(=O)=O)sc3-c3ccc(F)cc3)cc2)ccn1 | 86.4% | 4.79% (active) |  | 84.4% | 71.1% | 90.3% | 93.3% | 45.7% | 57.9% | 86.6
CC1=NN(c2cccc(S(N)(=O)=O)c2)C(=O)C1 | 111% | 104% |  | 90.4% | 80.1% | 92.8% | 89.7% | 96.3% | 111% | 101
COc1ccc(Br)c2ccccc12 | 110% | 110% |  | 116% | 102% | 107% |  | 101% | 122% | 114
CCC(=O)NC(O)C(Cl)(Cl)C(C)Cl (stereo unspecified) | 95.6% | 95.4% |  | 98.4% | 98.2% | 97.7% | 97.5% | 96.4% | 104% | 98.6
Nc1c(C(=O)c2ccc(Br)cc2)sc2nc3c(cc12)CCCC3 | 80.9% | 96.6% |  | 97.3% | 85.4% | 92% | 93.9% | 112% | 89% | 89.6
Cc1nc2n[nH]c(N)c2nc1C | 103% | 93.6% |  | 103% | 102% | 96.6% | 106% | 98.9% | 105% | 107
O=C(c1ccccc1)N(CCCCl)C(=O)N(CCCCl)C(=O)c1ccccc1 | 94.6% | 82.1% |  | 97.4% | 72.1% | 89.6% | 65.2% | 90% | 133% | 88.5
CC(=O)N[C@@H](CCC(N)=O)C(=O)O | 113% | 95.6% |  | 126% | 74.5% | 101% | 98.2% | 91.4% | 101% | 102
CC[C@H](Nc1nc(N)nc(N)c1Cl)c1nc2cccc(NCc3ccc(C(=O)NO)cc3)c2c(=O)n1-c1ccccc1 | 40.9% | 6.69% (active) |  | 7.79% (active) | -57.2% (active) | -26.3% (active) | -56.8% (active) | -86.2% (active) |  | 
